# From PubChem BioAssay
# Hsp70 activator – transcriptional activators of Hsp70; hit rate 0.04% among 200,000; activation, % at 10 µM; HeLa Hsp70 promoter luciferase reporter, luminescence; scaled: vehicle 0, proteasome-inhibitor control 100%;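 active = activation above the mean across all tested compounds plus 3 SD, cutoff set per campaign, cut at about 5.5% in these data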;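 also: 100% = MG132 at 30 µM as the positive control and 0% = DMSO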
# HSF1 activator – increases HSF-1 driven luciferase reporter signal. AID 504408. NIH3T3-HGL HSF-1 luciferase reporter, MG132, 8 h; 100% = twice DMSO control signal. hit rate 1.7% among 300,000. activation, % at 9 µM;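 active = mean replicate activation of at least 50% with a set share of replicates each reaching 50%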;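 also: 0% = median of the neutral control wells and 100% = twice that signal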
# zVAD death inh – blocks zVAD induced death of L929 cells | viability rescue, % at 10 µM | hit rate 0.38% among 220,000 | L929 zVAD necroptosis rescue, ATP luminescence, 24 h; with zVAD 60 µM;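 active = activation, scaled between plate controls, above about 75%, limit read from the data; inactive = activation under that limit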;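 also: 0% = zVAD with DMSO and 100% = DMSO alone without zVAD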
# TNF necrop inh – inhibitors of TNF-alpha induced necroptosis in Jurkat FADD-/- cells; Jurkat FADD-/- TNF necroptosis rescue, ATP luminescence, 24 h; 0 = TNF only, 100 = no-TNF cells; activation (protection from cell death), % at 10 µM; hit rate 0.068% among 220,000; AID 463075;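 active = activation, meaning protection from cell death, of at least 50% relative to plate controls; inactive = activation below 50%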;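 also: necroptosis triggered by 40 ng/mL TNF-alpha added together with compound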
# Active calls of the source: *; ? = inconclusive; . = no result shown. Rows were chosen to be rich in hits. Some 1.9% of all compounds tested hit in one or more screens of this group.
SMILES,Hsp70 activator,HSF1 activator,zVAD death inh,TNF necrop inh
O=C(N/N=C/c1ccco1)c1cc(-c2ccccc2)nc2ccccc12,.,2,.,.
CCOC(=O)Cn1nnnc1C(CC)N(Cc1cc2ccc(C)cc2[nH]c1=O)C1CCCC1 (centres undefined),0,69*,0,-1
COc1cccc2cc(C(=O)Nc3ccccc3C)/c(=N/NS(=O)(=O)c3ccccc3)oc12,.,7,.,.
COC(C(=O)Nc1ccc(F)cc1)c1ccccc1 (centres undefined),0,-18,.,98*
Nc1nonc1C(=O)NCCNS(=O)(=O)c1ccc(Br)cc1,0,-2,0,-2
Cc1ccn(CC(=O)N2CCCC(N3CCN(c4ccc(F)cc4)CC3)C2)n1 (centres undefined),.,67*,.,.
O=C(Nc1ccc(O)cc1)c1ccc(NC(=O)c2cccs2)cc1,.,65*,.,.
Cn1cc([N+](=O)[O-])c(C(=O)Nc2sc3c(c2C#N)CCC3)n1,.,190*,.,.
Clc1ccc(OCc2nnc(-c3ccccc3Br)o2)cc1,0,44,1,1
NC1=NC(=O)/C(=C\C=C\c2ccccc2)S1,0,15,1,1
CC(C)(C)c1ccc(C(=O)Nc2ccc(F)cc2)s1,.,78*,2,2
COc1ccc(/C=C/C(=O)c2ccc(O)cc2)cc1COc1ccc(F)cc1,0,83*,0,-11
CC(=O)N/C(N)=N/c1nc2cc(C)ccc2o1,.,45,0,0
COc1ccc(OC)c(NC(=O)C(=O)N/N=C(\C)CC(=O)Nc2ccc(Cl)cn2)c1,.,6,.,.
COc1ccc(S(=O)(=O)N2CCC(C(=O)N[C@@H](C)C(=O)NCc3ccccc3OC)CC2)cc1,.,34,.,.
CCOC(=O)c1ccc(N=c2sc(C(=O)OC)cc(=O)n2-c2ccc(C(=O)OCC)cc2)cc1,0,105*,.,-16
Cc1ccc2nc(NCc3ccccc3)[nH]c2c1,0,233*,0,-9
CC1=CCC2C(=O)N(c3ccc(OC(=O)c4ccco4)cc3)C(=O)C2C1 (centres undefined),0,-1,0,1
CC1CCCN(C(=S)Nc2ccc(F)cc2)C1 (centres undefined),0,38,1,1
O=c1c2c3c(sc2ncn1/N=C/c1ccc([N+](=O)[O-])o1)CCCC3,0,266*,50,-14
CCOC(=O)c1c(-c2ccccc2)csc1NC(=O)CCN1CCOCC1,0,74*,0,-1
Oc1cccc(-c2nc3ccc4ccccc4c3c3c2CCC3)c1,1,59*,2,-1
CCCn1c(CCc2ccccc2)n[nH]c1=S,0,-5,3,1
C=CCN1C(=O)c2ccc(C(=O)N(CCC)CC(=O)Nc3ccccc3C)cc2C1=O,.,2,.,.
O=C(c1cc(COc2ccc(F)cc2Cl)on1)N1CCSCC1,.,84*,.,.
SMILES,Hsp70 activator,HSF1 activator,zVAD death inh,TNF necrop inh
Cc1ccccc1NC(=O)CC(C)S(=O)(=O)c1ccc2c(c1)NC(=O)CO2 (centres undefined),.,62*,.,.
COc1cccc(N2CCN(C(=S)NCc3ccco3)CC2)c1,0,55*,0,-5
O=[N+]([O-])c1cccc(-c2nc(-c3ccccc3)no2)c1,0,56*,7,0
CC[n+]1c(/C=C2\C=C(C)CC(C)(C)C2)sc2ccccc21,-1,85*,-1,-19
O=C(NNc1c2ccccc2nc2ccccc12)c1cccc(O)c1,0,29,-1,-10
CC(C)(C)C(=O)N/C(N)=N/c1nc2ccccc2o1,.,52*,1,-3
COc1ccc(-c2csc(-c3ccccc3)n2)c(OC)c1,0,54*,-1,-1
COC(=O)CNC(c1ccccc1)c1cc(Br)ccc1NC(=O)CCN1CCOCC1 (centres undefined),0,48,0,1
Nc1cccc2c1C(=O)N(C(=O)/C=C/c1cccc(Br)c1)C2=O,.,106*,1,-20
CCC(C)n1cnc2c(c1=O)c1nc3ccccc3nc1n2Cc1ccc(OC)cc1 (centres undefined),0,104*,-1,-12
COc1ccccc1N=C1NC(=O)/C(=C/c2ccc(N(C)C)cc2)S1,.,20,.,.
CCc1cccc2c1NC(=O)C21N2CCCC2C(C(=O)c2ccc3ccccc3c2)C12C(=O)Nc1ccccc12 (centres undefined),0,23,17,14
Fc1ccc(/C=N/Nc2nc3ccccc3[nH]2)cc1F,0,95*,55,17
O=C(O)CCn1[nH]c(=O)ccc1=O,0,58*,0,0
CC1(C)CC(NC(=O)c2cc(S(=O)(=O)N3CCOCC3)c(Cl)cc2Cl)CC(C)(C)N1,.,-15,.,.
O=c1c2ccccc2nc(SCc2ccncc2)n1CC1CCCO1 (centres undefined),0,3,-1,0
O=C(Nc1ccc(N2CCCC2)cc1)C(c1ccccc1)c1ccccc1,0,7,0,2
Cc1cc(C)cc(NC(=O)C2C3C=CC4(O3)C2C(=O)N(CCN2CCCCC2)C4C(=O)NC2CCCCC2)c1 (centres undefined),.,-1,.,.
Cc1ccc(NC(=S)Nc2cccc3cnccc23)c(C)c1,0,73*,0,-5
Cc1cc(Br)cnc1NC(=S)Nc1ccc(F)cc1F,0,3,-1,0
CC(=O)Nc1ccc2oc(-c3ccccc3Br)nc2c1,0,?,0,-6
CCCc1cc(=O)oc2cc(OCC(=O)NCCc3c[nH]c4ccccc34)ccc12,.,12,.,.
CN(C)CCN1C(=O)C2C(C(=O)Nc3cc(Cl)cc(Cl)c3)C3C=CC2(O3)C1C(=O)NC1CCCCC1 (centres undefined),.,85*,.,.
COc1ccc(NS(=O)(=O)c2cc(N)ccc2N2CCOCC2)cc1,.,-2,.,.
CC(=O)NS(=O)(=O)c1ccc2sc(C)nc2c1,.,8,0,-2
SMILES,Hsp70 activator,HSF1 activator,zVAD death inh,TNF necrop inh
O=C(NCc1ccco1)c1cc(-c2ccc3c(c2)OCO3)on1,0,71*,1,1
Cc1nc(N2CCC(C)CC2)c2c(C)c(C(=O)O)sc2n1,0,20,0,0
Cc1cc(-c2nsc(=O)o2)c(S(C)(=O)=O)s1,0,0,2,-1
COc1ccc2cc(-c3ccccc3)ncc2c1,.,75*,.,.
C/C(CC(=O)Nc1cccc2c1CCCC2)=N\NC(=O)c1cccc2ccccc12,0,1,0,1
Cc1cc(Br)ccc1NC(=O)CNC(=O)CN(C)Cc1nc2ccccc2c(=O)[nH]1,0,6,3,0
Oc1ccc2ccccc2c1CN1CCOCC1,.,83*,1,-3
N#C/C(=C/c1ccc(N2CCCCC2)cc1)c1cccc(F)c1,0,-17,2,4
O=C(CCC1CCCN(C(=O)c2ccc3cc[nH]c3c2)C1)NCc1ccc(F)c(F)c1 (centres undefined),0,57*,4,1
Cc1ccc(CN(C(=O)COc2ccc(Br)cc2)C2CCS(=O)(=O)C2)o1 (centres undefined),.,17,.,.
CCOC(=O)c1c(-c2ccccc2)csc1NC(=O)c1cccc(N2C(=O)CCC2=O)c1,0,85*,0,-9
O=C(O)C(=O)/C(=C\c1cccc(Cl)c1)c1ccc2ccccc2n1,0,60*,2,0
CC(C)c1ccc(OCC(=O)NCCO)cc1,0,12,0,1
